# According to PubChem BioAssay (NCI):
# Compounds without any hit were thinned out: in the full panel of roughly 79,000, 15% have a hit. Values without a mark were called inactive. Active and inactive are the calls of the source. Rule as the data show it: active = growth inhibition above about 70%; inactive = the rest.
# How the values were obtained:
# [1] = NCI Yeast Anticancer Drug Screen. Data for the rad52 strain (AID 147);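 also: 0% = growth of vehicle-treated control cultures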; details: S. cerevisiae rad52 mutant growth inhibition, active compounds read high
# Method in brief: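 Inhibition of yeast growth, referenced to vehicle controls, was the measured output for a strain with defective DNA damage repair.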
# [2] = NCI Yeast Anticancer Drug Screen. Data for the wt1 strain (AID 149);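 also: 0% = growth of vehicle-treated wt1 cultures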; details: S. cerevisiae wt1 strain (SPY 50644) growth inhibition, active compounds read high
# Method in brief: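 Growth inhibition read against vehicle controls after compound exposure of the wt1 yeast strain.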
# [3] = NCI Yeast Anticancer Drug Screen. Data for the rad50EPP+ strain (AID 151);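 also: 0% = growth of vehicle-treated control cultures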; details: S. cerevisiae rad50 mutant strain, active compounds read high
# Method in brief: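 Genetically defined yeast (rad50EPP+, DNA damage repair alteration) is grown with compound, and inhibition of growth is expressed relative to vehicle-treated controls.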
# [4] = NCI Yeast Anticancer Drug Screen. Data for the mgt1 strain (AID 153); details: S. cerevisiae mgt1 mutant growth inhibition, active compounds read high
# Method in brief: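 In the mgt1 strain, test compounds were added and growth inhibition was determined relative to vehicle-treated controls.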
# [5] = NCI Yeast Anticancer Drug Screen. Data for the rad50 strain (AID 155);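 also: 0% = growth of vehicle-only cultures of the same strain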; details: S. cerevisiae rad50 strain growth inhibition, active compounds read high
# Method in brief: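 Readout: growth inhibition relative to vehicle-treated cultures. Compound exposure was carried out in a genetically defined yeast strain deficient in DNA damage repair.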
# [6] = NCI Yeast Anticancer Drug Screen. Data for the mec2-1 strain (AID 157); details: S. cerevisiae mec2-1 strain, active compounds read high
# Method in brief: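 Each compound was tested on mec2-1 yeast, a strain altered in DNA damage repair or cell cycle control. Growth inhibition is reported relative to vehicle.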
# [7] = NCI Yeast Anticancer Drug Screen. Data for the rad14 strain (AID 159);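 also: 0% = growth of vehicle-treated control cultures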; details: S. cerevisiae rad14 strain growth inhibition, active compounds read high
# Method in brief: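 Growth inhibition vs vehicle controls; genetically altered yeast strain (DNA damage repair defect) treated with test compounds.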
# [8] = NCI Yeast Anticancer Drug Screen. Data for the sgs1 mgt1 strain (AID 161);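 also: 0% = growth of cultures given vehicle only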; details: S. cerevisiae sgs1 mgt1 strain, active compounds read high
# Method in brief: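 Genetically altered yeast, compound exposure, growth inhibition relative to vehicle.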
# [9] = NCI Yeast Anticancer Drug Screen. Data for the bub3 strain (AID 167); details: S. cerevisiae bub3 mutant strain, active compounds read high
# Method in brief: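 Readout: yeast growth inhibition, expressed relative to vehicle-only wells. The test organism is a mutant strain from a panel with lesions in DNA repair or checkpoint genes.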
# [10] = NCI Yeast Anticancer Drug Screen. Data for the wt2 strain (AID 169);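 also: 0% = growth of vehicle-treated yeast cultures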; details: S. cerevisiae wt2 strain growth inhibition, active compounds read high
# Method in brief: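 The panel's yeast strains carry defined changes in DNA repair or cell cycle genes. Each strain is grown with compound, and growth loss is scored relative to vehicle.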
# [11] = NCI Yeast Anticancer Drug Screen. Data for the mlh1 strain (AID 171);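 also: 0% = growth of vehicle-treated control cultures of the same strain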; details: S. cerevisiae mlh1 strain growth inhibition, active compounds read high
# Method in brief: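 Inhibition values reflect reduced yeast growth in the presence of compound, referenced to vehicle controls, using a strain chosen for its alteration in DNA repair or cell cycle control.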
# [12] = NCI Yeast Anticancer Drug Screen. Data for the sgs1 strain (AID 173);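 also: 0% = growth of vehicle-only control cultures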; details: S. cerevisiae sgs1 mutant, active compounds read high
# Method in brief: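 Vehicle-treated cultures served as reference for growth inhibition of a yeast strain altered in DNA damage repair or cell cycle control after compound exposure.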
# [13] = NCI Yeast Anticancer Drug Screen. Data for the mlh1 rad18 strain (AID 175); details: S. cerevisiae mlh1 rad18 strain growth inhibition, active compounds read high
# Method in brief: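 Inhibition values reflect reduced growth of mutant yeast versus vehicle-treated controls following compound exposure; the mutations affect DNA damage repair.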
# [14] = NCI Yeast Anticancer Drug Screen. Data for the rad18 strain (AID 177); details: S. cerevisiae rad18 mutant growth inhibition, active compounds read high
# Method in brief: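 Steps: expose repair-mutant yeast to compound; measure growth; express as inhibition relative to vehicle control.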
# [15] = NCI Yeast Anticancer Drug Screen. Data for the cln2 rad14 strain (AID 165);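 also: 0% = growth equal to vehicle treated cultures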; details: S. cerevisiae cln2 rad14 strain, active compounds read high
# Method in brief: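 Test compounds were added to cln2 rad14 yeast cultures; inhibition of growth was then determined by comparison with vehicle treatment.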
# [16] = at 5.0 µM (retest, dose inferred, filed as 0.5)
# [17] = at 50.0 µM (retest, dose inferred, filed as 5.0)
compound,measurement,setting,value
CC(C)(C)[Si](C)(C)OCC1CCC(n2cnc3c(NC(=O)c4ccccc4)ncnc32)O1 (stereo not given),growth inhibition,[1]; at 1.2 µM,-2%
same,growth inhibition,[1]; at 3.7 µM,-3%
same,growth inhibition,[1]; at 11.0 µM,-2%
same,growth inhibition,[1]; at 33.0 µM,-1%
same,growth inhibition,[1]; at 100.0 µM,-2%
same,growth inhibition,[2]; at 1.2 µM,0%
same,growth inhibition,[2]; at 3.7 µM,0%
same,growth inhibition,[2]; at 11.0 µM,0%
same,growth inhibition,[2]; at 33.0 µM,4%
same,growth inhibition,[2]; at 100.0 µM,-2%
same,growth inhibition,[3]; at 1.2 µM,-3%
same,growth inhibition,[3]; at 3.7 µM,-2%
same,growth inhibition,[3]; at 11.0 µM,1%
same,growth inhibition,[3]; at 33.0 µM,5%
same,growth inhibition,[3]; at 100.0 µM,5%
same,growth inhibition,[4]; at 1.2 µM,-3%
same,growth inhibition,[4]; at 3.7 µM,-6%
same,growth inhibition,[4]; at 11.0 µM,0%
same,growth inhibition,[4]; at 33.0 µM,0%
same,growth inhibition,[4]; at 100.0 µM,-2%
same,growth inhibition,[5]; at 1.2 µM,1%
same,growth inhibition,[5]; at 3.7 µM,-49%
same,growth inhibition,[5]; [16],0%
same,growth inhibition,[5]; at 11.0 µM,-28%
same,growth inhibition,[5]; at 33.0 µM,2%
same,growth inhibition,[5]; [17],31%
same,growth inhibition,[5]; at 50.0 µM,87.5% (active)
same,growth inhibition,[5]; at 100.0 µM,1%
same,growth inhibition,[6]; at 1.2 µM,-3%
same,growth inhibition,[6]; at 3.7 µM,0%
same,growth inhibition,[6]; [16],-2%
same,growth inhibition,[6]; at 11.0 µM,-1%
same,growth inhibition,[6]; at 33.0 µM,0%
same,growth inhibition,[6]; [17],49%
same,growth inhibition,[6]; at 50.0 µM,90% (active)
same,growth inhibition,[6]; at 100.0 µM,0%
same,growth inhibition,[7]; at 1.2 µM,-1%
same,growth inhibition,[7]; at 3.7 µM,-2%
same,growth inhibition,[7]; at 11.0 µM,3%
same,growth inhibition,[7]; at 33.0 µM,3%
same,growth inhibition,[7]; at 100.0 µM,2%
same,growth inhibition,[8]; [16],-1%
same,growth inhibition,[8]; [17],6%
same,growth inhibition,[8]; at 50.0 µM,27.2%
same,growth inhibition,[9]; at 1.2 µM,2%
same,growth inhibition,[9]; at 3.7 µM,0%
same,growth inhibition,[9]; [16],-2%
same,growth inhibition,[9]; at 11.0 µM,1%
same,growth inhibition,[9]; at 33.0 µM,-2%
same,growth inhibition,[9]; [17],30%
same,growth inhibition,[9]; at 50.0 µM,23.1%
same,growth inhibition,[9]; at 100.0 µM,-4%
same,growth inhibition,[10]; at 1.2 µM,-1%
same,growth inhibition,[10]; at 3.7 µM,7%
same,growth inhibition,[10]; at 11.0 µM,-2%
same,growth inhibition,[10]; at 33.0 µM,5%
same,growth inhibition,[10]; at 100.0 µM,-1%
same,growth inhibition,[11]; at 1.2 µM,0%
same,growth inhibition,[11]; at 3.7 µM,-3%
same,growth inhibition,[11]; at 11.0 µM,-1%
same,growth inhibition,[11]; at 33.0 µM,-1%
same,growth inhibition,[11]; at 100.0 µM,-1%
same,growth inhibition,[12]; at 1.2 µM,-2%
same,growth inhibition,[12]; at 3.7 µM,-2%
same,growth inhibition,[12]; at 11.0 µM,0%
same,growth inhibition,[12]; at 33.0 µM,1%
same,growth inhibition,[12]; at 100.0 µM,0%
same,growth inhibition,[13]; [16],-5%
same,growth inhibition,[13]; [17],47%
same,growth inhibition,[13]; at 50.0 µM,80.9% (active)
same,growth inhibition,[14]; at 1.2 µM,-3%
same,growth inhibition,[14]; at 3.7 µM,2%
same,growth inhibition,[14]; at 11.0 µM,-1%
same,growth inhibition,[14]; at 33.0 µM,1%
same,growth inhibition,[14]; at 100.0 µM,-1%
O=C1N=C2SC=C(NC(=S)Nc3ccccc3)N2NC12c1ccccc1-c1ccccc12,growth inhibition,[1]; at 1.2 µM,11%
same,growth inhibition,[1]; at 3.7 µM,12%
same,growth inhibition,[1]; at 11.0 µM,19%
same,growth inhibition,[1]; at 33.0 µM,46%
same,growth inhibition,[1]; at 100.0 µM,73% (active)
same,growth inhibition,[2]; at 1.2 µM,3%
same,growth inhibition,[2]; at 3.7 µM,3%
same,growth inhibition,[2]; at 11.0 µM,7%
same,growth inhibition,[2]; at 33.0 µM,38%
same,growth inhibition,[2]; at 100.0 µM,78% (active)
same,growth inhibition,[3]; at 1.2 µM,2%
same,growth inhibition,[3]; at 3.7 µM,7%
same,growth inhibition,[3]; at 11.0 µM,5%
same,growth inhibition,[3]; at 33.0 µM,11%
same,growth inhibition,[3]; at 100.0 µM,16%
same,growth inhibition,[4]; at 1.2 µM,6%
same,growth inhibition,[4]; at 3.7 µM,6%
same,growth inhibition,[4]; at 11.0 µM,30%
same,growth inhibition,[4]; at 33.0 µM,77% (active)
same,growth inhibition,[4]; at 100.0 µM,88% (active)
same,growth inhibition,[5]; at 1.2 µM,6%
same,growth inhibition,[5]; at 3.7 µM,0%
same,growth inhibition,[5]; [16],1%
same,growth inhibition,[5]; at 11.0 µM,4%
same,growth inhibition,[5]; at 33.0 µM,49%
same,growth inhibition,[5]; [17],48%
same,growth inhibition,[5]; at 50.0 µM,78% (active)
same,growth inhibition,[5]; at 100.0 µM,76% (active)
same,growth inhibition,[6]; at 1.2 µM,15%
same,growth inhibition,[6]; at 3.7 µM,13%
same,growth inhibition,[6]; [16],-11%
same,growth inhibition,[6]; at 11.0 µM,22%
same,growth inhibition,[6]; at 33.0 µM,57%
same,growth inhibition,[6]; [17],8%
same,growth inhibition,[6]; at 50.0 µM,45.9%
same,growth inhibition,[6]; at 100.0 µM,81% (active)
same,growth inhibition,[7]; at 1.2 µM,10%
same,growth inhibition,[7]; at 3.7 µM,3%
same,growth inhibition,[7]; at 11.0 µM,14%
same,growth inhibition,[7]; at 33.0 µM,49%
same,growth inhibition,[7]; at 100.0 µM,84% (active)
same,growth inhibition,[15]; [16],-4%
same,growth inhibition,[15]; [17],15%
same,growth inhibition,[15]; at 50.0 µM,57.9%
same,growth inhibition,[9]; at 1.2 µM,10%
same,growth inhibition,[9]; at 3.7 µM,5%
same,growth inhibition,[9]; [16],-14%
same,growth inhibition,[9]; at 11.0 µM,11%
same,growth inhibition,[9]; at 33.0 µM,54%
same,growth inhibition,[9]; [17],46%
same,growth inhibition,[9]; at 50.0 µM,74.7% (active)
same,growth inhibition,[9]; at 100.0 µM,70% (active)
same,growth inhibition,[10]; at 1.2 µM,2%
same,growth inhibition,[10]; at 3.7 µM,4%
same,growth inhibition,[10]; at 11.0 µM,23%
same,growth inhibition,[10]; at 33.0 µM,76% (active)
same,growth inhibition,[10]; at 100.0 µM,90% (active)
same,growth inhibition,[11]; at 1.2 µM,10%
same,growth inhibition,[11]; at 3.7 µM,8%
same,growth inhibition,[11]; at 11.0 µM,20%
